# M4 PAM: positive allosteric modulators of human muscarinic M4 receptor; P08173; hit rate 0.4% among 360,000; activation, % at 3 µM; CHO-K1 hM4/Gqi5, Fluo-8 calcium fluorescence, ACh EC20; 0% = ACh EC20, 100% = maximal ACh;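 active = activation above its plate's cutoff, the mean activation of sample wells plus 3 SD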
# M1 PAM: human CHRM1 positive allosteric modulation. activation, % at 3 µM. hit rate 0.088% among 360,000. P11229. CHO-K1 hM1, Fluo-8 calcium fluorescence, ACh EC20; 0% = ACh EC20, 100% = maximal ACh; in the data active = activation above about 19%, passing the limit was not always enough
# Target sequence (P11229 whole entry, looked up): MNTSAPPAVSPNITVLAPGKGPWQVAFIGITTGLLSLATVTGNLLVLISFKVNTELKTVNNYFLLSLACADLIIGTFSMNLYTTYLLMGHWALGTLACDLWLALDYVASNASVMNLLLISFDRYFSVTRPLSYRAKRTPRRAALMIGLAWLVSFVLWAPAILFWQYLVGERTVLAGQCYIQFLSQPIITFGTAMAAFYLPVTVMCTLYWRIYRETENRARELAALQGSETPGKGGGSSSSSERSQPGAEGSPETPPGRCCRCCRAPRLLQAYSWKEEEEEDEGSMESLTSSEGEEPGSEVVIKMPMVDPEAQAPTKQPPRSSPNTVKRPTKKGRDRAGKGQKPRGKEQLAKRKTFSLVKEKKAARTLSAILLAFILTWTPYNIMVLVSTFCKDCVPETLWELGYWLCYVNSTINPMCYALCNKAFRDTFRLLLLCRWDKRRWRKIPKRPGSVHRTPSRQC
# M4 ag: CHRM4 agonism in calcium assay; CHO-K1 hM4/Gqi5, Fluo-8 calcium fluorescence; vehicle 0%, full acetylcholine response 100%; hit rate 0.14% among 360,000; P08173; activation, % at 3 µM;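 active = activation above the run mean over all test wells plus 3 SD, cut at about 32% in these data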;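 also: peak over basal fluorescence ratio per well then scaled between controls; 0% = DMSO wells and 100% = acetylcholine at EC100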
# M1 ag: agonists of human M1 muscarinic receptor; AID 588814; activation, % at 3 µM; P11229; CHO-K1 hM1, Fluo-8 calcium fluorescence, agonist mode; 0% DMSO, 100% acetylcholine EC100; hit rate 0.33% among 360,000;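 active = activation above the run's mean compound activation plus 3 SD, cut at about 16% in these data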;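 also: peak over basal fluorescence ratio within a 140 s kinetic read after compound addition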
# M4 antag: CHRM4 antagonism in calcium assay. P08173. CHO-hM4 cells, ACh EC80, Fluo-8 calcium fluorescence. inhibition, % at 3 µM. hit rate 0.73% among 360,000. AID 624125;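 active = inhibition above its plate's cutoff, the mean inhibition of sample wells plus 3 SD, cut at about 27% in these data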;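 also: 0% = acetylcholine EC80 with DMSO and 100% = DMSO without agonist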
# CHRM1 antagonist: antagonists of human M1 muscarinic receptor | P11229 | CHO-K1 hM1, Fluo-8 calcium fluorescence, ACh EC80 antagonist | inhibition, % at 3 µM | hit rate 1.3% among 360,000 | AID 588852;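 active = percent inhibition above its own plate's cutoff, namely the mean of that plate's compound wells plus 3 SD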;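 also: peak over basal fluorescence ratio during 140 s after agonist addition; 0% = ACh EC80 plus DMSO and 100% = DMSO alone without agonist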
# The depositor's hits bear a star. Hits are enriched below; roughly 2.2% of the tested compounds scored in any of these assays.
SMILES,M4 PAM,M1 PAM,M4 ag,M1 ag,M4 antag,CHRM1 antagonist
O=C(Nc1ccccc1C(=O)N/N=C/c1ccco1)c1ccc(F)cc1,36.0*,9.5,0.9,-3.0,20.7,-15.8
O=C(CCSc1nnc(-c2ccncc2)o1)Nc1ccccc1,5.6,8.3,2.0,-2.0,-9.9,-3.6
CN(C)CCC1c2ccc(Cl)cc2CCc2cccnc21 (stereo not given) (tested in a mixture with another compound),-17.2,-28.0,1.2,-10.9,19.5,48.9*
NS(=O)(=O)c1cccc(NC(=O)CN2CCC(Cc3ccccc3)CC2)c1,2.9,6.6,2.9,-6.9,-8.0,-7.7
Cn1c(NCC2CCCCC2)nc2cc(-c3ccsc3)sc2c1=O,-4.0,5.1,0.3,-1.4,3.6,-17.1
COc1ccc2nc3oc(C(=O)N4CCC(C(N)=O)CC4)cc3cc2c1,-2.5,-0.1,0.9,7.7,-3.1,2.8
Cc1cccc(Nc2nc(NCC3CCCO3)nc(N)c2[N+](=O)[O-])c1 (stereo not given),23.5*,-7.1,2.2,-0.4,15.1,8.7
O=C(NNC(=O)c1cccc2ccccc12)c1ccccc1O,17.4*,13.8,7.2,4.0,-14.4,-17.5
CCN(CC)S(=O)(=O)c1cccc(C(=O)N/N=C/c2ccc(O)c(O)c2O)c1,7.1,26.2*,1.3,-6.3,-0.3,5.8
N#Cc1cc2c(=O)n3ccccc3nc2n(-c2ccc(Cl)cc2)c1=O,-3.7,0.7,-0.1,-1.5,3.0,5.0
COc1ccc(/C=N/NC(=O)/C(=C/c2ccccc2)CCO)cc1,4.5,29.0*,1.1,-4.8,8.0,2.1
Cc1cc2n(n1)C(c1ccco1)Nc1ccccc1-2 (stereo not given),13.6,12.8,1.1,4.4,-1.7,-12.6
O=C(NC(=S)Nc1ccc(S(=O)(=O)N2CCCCC2)cc1)c1ccccc1,1.0,19.4*,1.3,1.1,-4.2,-56.0
O=C(O)c1ccc(N/N=C/C=C/c2ccc([N+](=O)[O-])o2)cc1,-21.4,-13.2,74.0*,27.1*,20.2,35.9*
CCn1c(SCCN2CCCCC2)nnc1-c1ccc(S(=O)(=O)N2CCOCC2)cc1,-16.9,-19.9,0.2,-4.0,32.7*,93.0*
CC(C)N1C(=O)S/C(=C/c2ccc3c(c2)n(C)c(=O)n3C)C1=O,-2.6,1.3,4.1,-0.3,4.9,6.6
CCc1nc2ccc(C(=O)N3CCCC(C(N)=O)C3)cn2c1N(CCC(C)C)CCN(C)C (stereo not given),1.7,7.3,0.7,-3.2,-0.6,-7.7
Clc1ccc(SCCOCCN2CCCCC2)cc1,-14.1,-22.2,2.8,-10.9,12.3,27.5*
CN1CCN(CCC(=O)N2c3ccccc3Sc3ccc(C(F)(F)F)cc32)CC1,-11.4,-24.5,2.8,-6.7,12.1,41.7*
CC(=O)c1cccc(CN(C)CC2CCCN(CCc3ccccc3C)C2)c1 (stereo not given),-16.4,-27.3,2.1,-8.9,88.0*,99.8*
O=C(C1CCC(CNc2nc(=S)[nH]c3ccccc23)CC1)N1CCN(c2ccc(F)cc2)CC1 (stereo not given),-6.4,-12.6,-0.2,-7.4,0.2,32.6*
COc1cccc(Nc2ncnc3ccccc23)c1,-3.9,-8.3,1.4,-5.5,6.2,14.2
COc1ccc(N(CC(=O)N/N=C/c2cc(Br)c(C)o2)S(=O)(=O)c2ccc(NC(C)=O)cc2)cc1,-6.8,11.0,1.1,-0.3,-4.4,0.8
CN1CCC(OC(=O)c2ccc(Br)cc2)CC1,4.5,-11.7,1.9,-6.1,-6.0,4.4
Cc1nc(SCC(=O)NC2CCS(=O)(=O)C2)c2c3c(sc2n1)CCCC3 (stereo not given),0.1,-10.8,0.8,-1.1,1.5,26.5*
SMILES,M4 PAM,M1 PAM,M4 ag,M1 ag,M4 antag,CHRM1 antagonist
Cc1ccc(S(=O)(=O)Nc2ccc3c(c2)CCC3)cc1,-14.8,-5.0,-2.5,-6.9,9.0,5.9
O=C(NCC1CCCO1)c1ccc(NC(=O)c2ccc([N+](=O)[O-])cc2)cc1 (stereo not given),13.2*,14.7,5.8,0.8,-9.2,-23.1
COc1ccc(S(=O)(=O)N2CCOCC2)cc1NC(=O)c1ccc(Cl)cc1,-1.3,-10.0,0.2,-2.1,7.3,29.3*
CC1CN(C(=O)c2ccc(S(=O)(=O)Nc3cccc(C(F)(F)F)c3)cc2)CC(C)O1 (stereo not given),-2.4,-4.9,11.8,24.8*,-10.8,10.0
CCCCCCCCCC[n+]1cccc2c3ccccc3ccc21,-23.0,-22.7,5.3,-2.8,57.8*,81.6*
Cc1ccc(CN(C)C(=O)c2ccc(S(=O)(=O)N(C)c3ccccc3)cc2)o1,-5.6,-16.9,4.3,-0.7,0.6,39.5*
CCOC(=O)c1c(C)[nH]c(C(=O)OC)c1CCC(=O)OC,8.5,4.0,1.0,-5.4,-1.8,-7.6
CCOc1ccccc1NC(=O)CCSc1nc2n[nH]c(C)c2c(=N)n1-c1ccccc1Cl,-6.2,-12.9,8.1,-3.0,1.9,34.0*
C=CCn1c(C)cc(C(=O)CSc2nc3ccccc3[nH]2)c1C,-15.3,-27.3,29.0,0.9,28.9*,38.5*
COc1cc(-c2noc(C)c2-c2ccc(N(C)C)nc2)cc(OC)c1OC,-7.2,-12.3,35.8*,34.0*,-3.0,20.2
O=C(c1ccc(Br)o1)N1CCN(CCc2ccncc2)CC1,-8.1,-28.9,0.7,-8.3,1.1,43.6*
CN(Cc1ccccc1)CC1CCCN(CCc2ccccc2F)C1 (stereo not given),-11.2,-13.9,0.3,-9.4,14.8,10.6
COc1ccc(/C=N/NC(=O)c2ccc(CN3c4cccc5cccc(c45)S3(=O)=O)cc2)cc1,-1.4,-6.7,2.0,16.2*,-4.4,-10.2
O=C(Nc1cccc(S(=O)(=O)N2CCCCC2)c1)c1ccc2c(=O)n3c(nc2c1)CCCCC3,-12.5,-25.1,16.1,1.4,3.7,43.4*
Cc1ccc(-n2c(C)nc3c(cnn3-c3ccc(C)c(C)c3)c2=O)cc1C,-2.4,-8.4,4.2,-5.2,-7.1,9.6
O=C1c2ccccc2C(=O)N1CC(=O)N1c2ccccc2Sc2ccc(C(F)(F)F)cc21,2.9,2.0,0.2,-0.9,18.0,1.4
CC(=O)c1cc(Cl)ccc1OCc1cccc(S(=O)(=O)N2CCOCC2)c1,-15.9,-16.3,22.5,2.8,-6.4,31.0*
CCN(CC1CCCN(CCc2cccc(F)c2)C1)C(=O)c1cc2ccccc2o1 (stereo not given),-12.3,-23.2,5.1,-5.2,19.7,52.8*
Cc1ccc(C(C)C)c2c1C(c1ccc3c(c1)OCO3)CC(=O)O2 (stereo not given),-5.3,-0.9,15.7,20.6*,-4.9,-0.9
CS(=O)(=O)N(CC(=O)NCCSC1CCCCC1)c1ccccc1,-9.9,-0.2,0.5,-5.7,-0.8,3.4
